Compound activity (PubChem BioAssay)
Rows were chosen to be rich in hits. Some 10% of all compounds tested hit in one or more screens of this group.
HEK293 tox – Cytotoxic Profiling in HEK 293 Cell Line of Diverse Libraries Using Quantitative High-Throughput Screening; HEK 293 viability, ATP luminescence (CellTiter-Glo), 48-72 h; Potency, µM (series often up to 115 µM), hits mostly inhibitors; 6.6% of 94,000 active; note: nearly all actives have a fitted effect of over 60% in size
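Luminescence from cellular ATP, measured with CellTiter-Glo, indicates HEK 293 viability. Cells plated at 250 cells/well are treated with compound for 48 or 72 hr at 37 degree Celsius before reagent addition.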
hNpr1 antagonist – Natriuretic polypeptide receptor (hNpr1) antagonism - Primary qHTS | HEK293 hNpr1 GloSensor cGMP, ANP-stimulated luminescence | AID 1347048, 2019 | 1.6% of 76,000 active | Atrial natriuretic peptide receptor 1 (Homo sapiens), P16066 | Potency, µM (series often up to 46.3 µM), actives largely listed as inhibitors; calls by dose curve; note: nearly all actives have a fitted effect of over 60% in size
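Compound pre-incubated 30 min at room temperature on GloSensor-loaded HEK293 cells stably carrying hNpr1 and the pGS-40F cGMP biosensor. Stimulation uses hNppA at 0.1 nM final; luminescence is taken at baseline and 20 min post-agonist.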
FLuc inh – Firefly luciferase inhibition profiling of diverse chemical library using quantitative high-throughput screening. purified P. pyralis luciferase, luminescence, biochemical. Potency, µM (series often up to 115 µM), most hits filed as inhibitors. 2.5% of 76,000 active. Luciferin 4-monooxygenase (Photinus pyralis), P08659; note: nearly all actives have a fitted effect of over 65% in size
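Inhibitors were tested against purified firefly luciferase in a biochemical, low-substrate format (both substrates at 10uM) and luminescence measured with a CCD imager.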
3T3 cytotox – Cytotoxic Profiling in NIH 3T3 Cell Line of Diverse Libraries Using Quantitative High-Throughput Screening; NIH 3T3 viability, CellTiter-Glo ATP luminescence, 48-72 h; Potency, µM (series often up to 96.7 µM), actives largely listed as inhibitors; 4.3% of 94,000 active; AID 1345082, 2018; note: nearly all actives have a fitted effect of over 55% in size
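ATP-dependent luminescence (CellTiter-Glo) served as the viability signal for NIH 3T3 cells treated with compound for 48 or 72 hr at 37 °C.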
GPT2 inh – Primary qHTS assay for inhibitors of Glutamate pyruvate transaminase 2 (GPT2); Recombinant GPT2, coupled pyruvate oxidase/HRP Amplex Red fluorescence; Potency, µM (series often up to 57.7 µM), actives largely listed as inhibitors; 0.25% of 100,000 active; note: nearly all actives have a fitted effect of over 60% in size
Target sequence (Q8TD30 whole entry, looked up): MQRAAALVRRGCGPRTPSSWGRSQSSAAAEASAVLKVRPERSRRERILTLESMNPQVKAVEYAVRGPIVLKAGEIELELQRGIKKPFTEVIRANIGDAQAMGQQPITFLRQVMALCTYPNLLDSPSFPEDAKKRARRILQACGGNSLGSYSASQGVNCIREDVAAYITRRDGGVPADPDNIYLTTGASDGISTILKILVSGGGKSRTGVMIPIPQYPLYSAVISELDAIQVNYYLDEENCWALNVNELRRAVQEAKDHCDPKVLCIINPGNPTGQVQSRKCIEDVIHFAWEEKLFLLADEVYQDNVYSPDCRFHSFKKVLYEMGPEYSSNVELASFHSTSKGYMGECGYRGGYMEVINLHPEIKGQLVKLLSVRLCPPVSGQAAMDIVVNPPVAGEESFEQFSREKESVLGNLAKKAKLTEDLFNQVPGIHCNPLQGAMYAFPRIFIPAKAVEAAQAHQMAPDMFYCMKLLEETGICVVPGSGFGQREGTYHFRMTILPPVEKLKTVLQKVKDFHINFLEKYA
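Recombinant GPT2 (10ng/uL) with 250uM a-KG and 2mM L-alanine, 30 min at room temperature, in HEPES pH 7.5 buffer. Pyruvate detected by pyruvate oxidase/HRP/Amplex Red fluorescence after 30 min in the dark; AOA (50uM) as positive control.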
Each line names hits and unclear results; the compound was inactive in the other large screens. Unless noted, calls come from the whole dose curve; as a rule, active = well fitted curve in the direction sought with a large enough effect; inconclusive = small, poorly fitted or top-dose-only effect, or another doubt; inactive = no such curve, though single readings can be large; an effect the other way counts as inactive or inconclusive.

O=C1COc2ccc(OCc3ccccc3)nc2CN1Cc1ccccc1F	HEK293 tox inconclusive, hNpr1 antagonist inconclusive, 3T3 cytotox 100µM
CC(C)CNC(=O)c1cc(C(C)(C)C)nc2c1cnn2C	HEK293 tox inconclusive, 3T3 cytotox inconclusive (no result: hNpr1 antagonist, FLuc inh)
COc1ccc(C(=O)NC2CCCN(CCn3nc4n(c3=O)CCCC4)C2)cc1 (stereo not drawn)	none (no result: hNpr1 antagonist, FLuc inh, GPT2 inh)
CO[C@H]1C[C@@H](O)C12CCN(C(=O)CCc1ccc(-c3cccs3)o1)CC2	HEK293 tox 25µM, hNpr1 antagonist inconclusive, 3T3 cytotox inconclusive
O=C1NCCOCCCN(C(=O)Nc2ccc3c(c2)OCCO3)[C@H]2CCCC[C@@H]12	FLuc inh 32µM
Cc1cccc(CN2CCCC(O)(CN3CCC(C)CC3)C2=O)c1 (stereo not drawn)	none
Cc1nn2c(c1-c1ccccc1N1CCCC1)N(C(=O)C(C)C)CCC2	HEK293 tox 35µM, 3T3 cytotox inconclusive
Cc1ccc(C2Cn3cnc(C(=O)N4CCC(C(=O)NCc5cccc(F)c5)CC4)c3CO2)cc1 (stereo not drawn)	FLuc inh 50µM
COCCNc1ncc(-c2ccc(F)cc2)c2c1OCC2	HEK293 tox inconclusive, FLuc inh 15.8µM, 3T3 cytotox inconclusive
CNC(=O)CCn1ncc2cc(OCc3ccccc3-c3ccc(OC)cc3)ccc21	HEK293 tox 100µM, 3T3 cytotox 89.1µM
Cc1ccc(NC(=O)c2nc3sccn3c2-c2ccc(F)cc2)cc1	HEK293 tox inconclusive, 3T3 cytotox inconclusive (no result: hNpr1 antagonist, FLuc inh)
CC(=O)N1CC2(CCN(Cc3c[nH]c4ccccc34)CC2)Cc2ccccc21	HEK293 tox inconclusive, 3T3 cytotox inconclusive (no result: hNpr1 antagonist, FLuc inh)
CN(Cc1ccc(F)cc1)C(=O)C(C)(C)C	none
COc1cc(OC)cc(C(=O)NCCn2ccn3nc(-c4cccc(OC)c4)cc3c2=O)c1	FLuc inh 18µM
O=C1NC(=NC2CCCCC2)C2(CCN(Cc3ccccc3)C2)N1c1cccnc1 (stereo not drawn)	3T3 cytotox inconclusive (no result: hNpr1 antagonist, FLuc inh)
O=C(N[C@H]1CO[C@H]2[C@@H]1OC[C@@H]2n1cc(-c2ccccc2)nn1)c1ccc(C(F)(F)F)cc1	HEK293 tox 39.8µM, hNpr1 antagonist inconclusive, 3T3 cytotox inconclusive
CS(=O)(=O)c1ccc(OCC2(CNCc3cccc(C(F)(F)F)c3)C[C@@H](O)[C@@H](O)C2)cc1 (stereo partly drawn)	HEK293 tox 79µM, 3T3 cytotox inconclusive
c1ccc(OCc2noc(-c3ccc(NC4CCSC4)nc3)n2)cc1 (stereo not drawn)	HEK293 tox inconclusive, FLuc inh inconclusive, 3T3 cytotox inconclusive
CC(C)NC(=O)NCCNC(=O)c1ccc(-c2cccc(C(F)(F)F)c2)cc1	3T3 cytotox inconclusive (no result: hNpr1 antagonist, FLuc inh, GPT2 inh)
O=C(c1ccc2ccccc2n1)N1CCC(c2n[nH]c(=O)n2-c2ccccc2)CC1	3T3 cytotox 44.7µM
Cc1noc(C)c1-c1cnc2n[nH]c(-c3ccccc3)c2n1	HEK293 tox inconclusive
COc1cccc(CN2C(=O)OC3(CCN(Cc4ccc5c(c4)CCO5)CC3)C2(C)c2cccnc2)c1 (stereo not drawn)	HEK293 tox inconclusive, 3T3 cytotox inconclusive
CN1C(=O)CS(=O)(=O)C12CCN(C(=O)COc1ccc(Cl)cc1)CC2	3T3 cytotox inconclusive
COc1ccc2nc([C@H]3CCN(Cc4cccnc4)C3)[nH]c2c1	FLuc inh 71µM
O=C(O)c1ccc(-c2nc3ncccc3[nH]2)cc1	none
CCN(CC)C(=O)c1csc(-c2cccc(OC(C)C)c2)n1	HEK293 tox 39.8µM, hNpr1 antagonist inconclusive, 3T3 cytotox inconclusive
CC1(c2ccccc2)N(Cc2ccc(O)cc2)C(=O)OC12CCN(C(=O)c1ccccc1)CC2 (stereo not drawn)	HEK293 tox inconclusive, 3T3 cytotox inconclusive
COC1CCN(c2ccc3nnc(-c4ccccn4)n3n2)CC1	3T3 cytotox 50µM
COc1ccccc1-c1cnc2n[nH]c(-c3ccccc3)c2n1	HEK293 tox inconclusive, 3T3 cytotox 79.4µM
COc1ccc2nc([C@H]3CCN(Cc4ccc(F)cc4)C3)[nH]c2c1	HEK293 tox 79µM, FLuc inh 50µM, 3T3 cytotox 112µM
Cc1ccc(Nc2ccnc(N3CCCC3C(=O)NCC(F)F)n2)cc1 (stereo not drawn)	HEK293 tox 39.8µM, 3T3 cytotox inconclusive (no result: hNpr1 antagonist, FLuc inh)
Cc1nn2c(c1-c1ccccc1C(C)C)N(C(=O)c1ccnn1C)CCC2	HEK293 tox inconclusive, 3T3 cytotox inconclusive
O=C(NCC1CCCO1)C1CCN(C(=O)c2ncn3c2COC(c2ccc(F)cc2)C3)CC1 (stereo not drawn)	FLuc inh 40µM
COCCNc1ncc(-c2ccc(OC)cc2)c2c1OCC2	HEK293 tox inconclusive, FLuc inh 44.7µM, 3T3 cytotox inconclusive
COc1ccc(C(=O)N2CCc3nc(C4CC4)nc(-c4ccc(O)cc4)c3CC2)cc1	none (no result: hNpr1 antagonist, FLuc inh)
NC(=O)c1cc2c(nc1N1CCC3(CCCN(CC4CCC4)C3)C1)CCC2 (stereo not drawn)	none
COc1ccc(CN(Cc2ccc(OC)cc2)[C@@H]2CO[C@H](CNC(=O)CC(C)(C)C)[C@H]2O)cc1	HEK293 tox 70.8µM, 3T3 cytotox inconclusive
CN(c1ccccc1)c1ccc2c(n1)CN(Cc1ccccc1)C(=O)CO2	HEK293 tox 89µM, hNpr1 antagonist inconclusive, FLuc inh 50µM, 3T3 cytotox 79µM
O=C(NCc1ccc(F)cc1F)c1noc(-c2ccc(F)cc2)n1	none
Cc1cccc(OCC(=O)N2CCCN(c3cc(-c4ccc(Cl)cc4)[nH]n3)CC2)c1	HEK293 tox inconclusive, hNpr1 antagonist inconclusive, 3T3 cytotox 25.1µM
CC(=O)NC[C@@H]1C=C(C)[C@H](CC(=O)N(C)Cc2ccccc2)C[C@H]1C(C)C	HEK293 tox inconclusive
CCN1C(=O)C2CC3(CCN(C(=O)c4ccc(C)s4)CC3)CN2C1=O (stereo not drawn)	none
COc1ccc(NC(=O)CC2CCCN(c3cnn(CC4CC4)c(=O)c3)C2)cc1 (stereo not drawn)	HEK293 tox inconclusive, 3T3 cytotox 28µM
CC1CCN(c2ccc(-c3cccc(N)c3)nn2)CC1	HEK293 tox 32µM, hNpr1 antagonist 0.63µM, FLuc inh 0.1µM, 3T3 cytotox 32µM
Cc1ccc(C2c3cc(OCc4nc(C(=O)NC(C)C)co4)ccc3CCN2C(=O)C2CC2)cc1 (stereo not drawn)	HEK293 tox inconclusive, 3T3 cytotox inconclusive
c1ccc(CC2=NOC3(CCN(Cc4c[nH]c5ccccc45)CC3)C2)cc1	HEK293 tox 50µM, 3T3 cytotox 32µM (no result: hNpr1 antagonist, FLuc inh)
COCCOC1CCN(C(=O)c2ccc3cc[nH]c3c2)CC1	none
Cc1nn(C)c(C)c1C(=O)N1CC(n2cc(COCC3CC3)nn2)C1	none (no result: hNpr1 antagonist, FLuc inh)
COCc1noc([C@@H]2CN(C(=O)CCC(C)C)C[C@H]2CO)n1	none
COCCN1CCCCCC(O)c2cc(C(=O)NCCCN3CCCc4ccccc43)ccc21 (stereo not drawn)	HEK293 tox 39.8µM, 3T3 cytotox inconclusive, GPT2 inh inconclusive
